# Experimental data from PubChem BioAssay (NCI).
# Several values for one entry are separate records, joined by “and”; a condition that tells them apart may be missing. Equal entries are not always repeated. This is part of a sample that, as a whole, favours compounds with a hit. Of some 83,000 tested, about 20% had one in any assay.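 48-hour exposure, single concentration, 96-well plates; percent growth endpoint where 0 means no net growth. Active: below 10.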 Unmarked numbers belong to inactive results. Activity calls are given as the source filed them.
# How the values were obtained:
# Assay in all cases: NCI-60 one-dose screen, 48 h (100 = growth as untreated, 0 = no growth, -100 = all killed)
# NCI-H23 lung = tested on: NCI-H23 lung
# NCI-H226 lung = tested on: NCI-H226 lung
# NCI-H322M lung = tested on: NCI-H322M lung
# HOP-62 NSCLC = tested on: HOP-62 NSCLC
# NCI-H460 lung = tested on: NCI-H460 lung
# HOP-92 NSCLC = tested on: HOP-92 NSCLC
# NCI-H522 lung = tested on: NCI-H522 lung
# A549/ATCC NSCLC = tested on: A549/ATCC NSCLC
# 786-0 renal = tested on: 786-0 renal
# COLO 205 colon = tested on: COLO 205 colon
# DU-145 prostate = tested on: DU-145 prostate
# K-562 leukemia = tested on: K-562 leukemia
# MALME-3M melanoma = tested on: MALME-3M melanoma
# MDA-MB-231 breast = tested on: MDA-MB-231 breast
# RXF 393 renal = tested on: RXF 393 renal
# SF-268 CNS = tested on: SF-268 CNS
# SF-295 CNS = tested on: SF-295 CNS
# SF-539 CNS = tested on: SF-539 CNS
# UACC-257 melanoma = tested on: UACC-257 melanoma
# M14 melanoma = tested on: M14 melanoma
smiles,measurement,setting,value
Cn1c(=O)c2[nH]c(CCCCCCCCc3nc4ccccc4[nH]3)nc2n(C)c1=O,growth,NCI-H23 lung; 10 µM unless noted,47.4% and 55.2%
same,growth,NCI-H226 lung; 10 µM unless noted,58.1% and 66.3%
same,growth,NCI-H322M lung; 10 µM unless noted,87.3% and 99.6%
same,growth,HOP-62 NSCLC; 10 µM unless noted,57% and 49.2%
same,growth,NCI-H460 lung; 10 µM unless noted,68.4% and 73.6%
same,growth,HOP-92 NSCLC; 10 µM unless noted,60.4%
same,growth,NCI-H522 lung; 10 µM unless noted,72.8%
same,growth,A549/ATCC NSCLC; 10 µM unless noted,67.4% and 70.1%
same,growth,786-0 renal; 10 µM unless noted,73.1% and 75.1%
same,growth,COLO 205 colon; 10 µM unless noted,88% and 99.6%
same,growth,DU-145 prostate; 10 µM unless noted,91.2% and 82.7%
same,growth,K-562 leukemia; 10 µM unless noted,30.9%
same,growth,MALME-3M melanoma; 10 µM unless noted,71.9%
same,growth,MDA-MB-231 breast; 10 µM unless noted,77% and 60.9%
same,growth,RXF 393 renal; 10 µM unless noted,87.9% and 101%
same,growth,SF-268 CNS; 10 µM unless noted,83.5% and 98.3%
same,growth,SF-295 CNS; 10 µM unless noted,34.8% and 35.9%
same,growth,SF-539 CNS; 10 µM unless noted,78.2% and 74.8%
same,growth,UACC-257 melanoma; 10 µM unless noted,39.7% and 72%
same,growth,M14 melanoma; 10 µM unless noted,80.7% and 80.8%
O=C1NC(=O)C2(CCc3ccccc32)N1 (stereo not given),growth,NCI-H23 lung; 10 µM unless noted,108% and 89.4%
same,growth,NCI-H226 lung; 10 µM unless noted,101% and 92.9%
same,growth,NCI-H322M lung; 10 µM unless noted,98.8% and 106%
same,growth,HOP-62 NSCLC; 10 µM unless noted,105% and 88.3%
same,growth,NCI-H460 lung; 10 µM unless noted,98.3% and 116%
same,growth,HOP-92 NSCLC; 10 µM unless noted,174%
same,growth,NCI-H522 lung; 10 µM unless noted,98.6% and 80.6%
same,growth,A549/ATCC NSCLC; 10 µM unless noted,97.4% and 91.4%
same,growth,786-0 renal; 10 µM unless noted,115% and 94.7%
same,growth,COLO 205 colon; 10 µM unless noted,97.4% and 108%
same,growth,DU-145 prostate; 10 µM unless noted,123% and 102%
same,growth,K-562 leukemia; 10 µM unless noted,116% and 83.6%
same,growth,MALME-3M melanoma; 10 µM unless noted,97% and 96.7%
same,growth,MDA-MB-231 breast; 10 µM unless noted,106% and 97.2%
same,growth,RXF 393 renal; 10 µM unless noted,95.3%
same,growth,SF-268 CNS; 10 µM unless noted,99% and 107%
same,growth,SF-295 CNS; 10 µM unless noted,96.5% and 96%
same,growth,SF-539 CNS; 10 µM unless noted,90% and 105%
same,growth,UACC-257 melanoma; 10 µM unless noted,107% and 86.1%
same,growth,M14 melanoma; 10 µM unless noted,107% and 96.5%
CCc1ccccc1-n1c(N)c(C#N)c(-c2ccc(OC)c(OC)c2)c(C#N)c1=O,growth,NCI-H23 lung; 10 µM,105%
same,growth,NCI-H23 lung; 100 µM,29.3%
same,growth,NCI-H226 lung; 10 µM,109%
same,growth,NCI-H226 lung; 100 µM,8% (active)
same,growth,NCI-H322M lung; 10 µM,108%
same,growth,NCI-H322M lung; 100 µM,39.5%
same,growth,HOP-62 NSCLC; 10 µM,95.2%
same,growth,HOP-62 NSCLC; 100 µM,-28.6% (active)
same,growth,NCI-H460 lung; 10 µM,121%
same,growth,NCI-H460 lung; 100 µM,30.1%
same,growth,HOP-92 NSCLC; 10 µM,126%
same,growth,HOP-92 NSCLC; 100 µM,-34.6% (active)
same,growth,NCI-H522 lung; 10 µM,105%
same,growth,NCI-H522 lung; 100 µM,-8.58% (active)
same,growth,A549/ATCC NSCLC; 10 µM,106%
same,growth,A549/ATCC NSCLC; 100 µM,79.9%
same,growth,786-0 renal; 10 µM,107%
same,growth,786-0 renal; 100 µM,-9.15% (active)
same,growth,COLO 205 colon; 10 µM,138%
same,growth,COLO 205 colon; 100 µM,115%
same,growth,DU-145 prostate; 10 µM,115%
same,growth,DU-145 prostate; 100 µM,37.6%
same,growth,K-562 leukemia; 10 µM,111%
same,growth,K-562 leukemia; 100 µM,124%
same,growth,MALME-3M melanoma; 10 µM,103%
same,growth,MALME-3M melanoma; 100 µM,-31.2% (active)
same,growth,MDA-MB-231 breast; 10 µM,105%
same,growth,MDA-MB-231 breast; 100 µM,23.3%
same,growth,RXF 393 renal; 10 µM,111%
same,growth,RXF 393 renal; 100 µM,-21.6% (active)
same,growth,SF-268 CNS; 10 µM,102%
same,growth,SF-268 CNS; 100 µM,0.0621% (active)
same,growth,SF-295 CNS; 10 µM,101%
same,growth,SF-295 CNS; 100 µM,19.7%
same,growth,SF-539 CNS; 10 µM,118%
same,growth,SF-539 CNS; 100 µM,-54.9% (active)
same,growth,UACC-257 melanoma; 10 µM,128%
same,growth,UACC-257 melanoma; 100 µM,96.8%
same,growth,M14 melanoma; 10 µM,112%
same,growth,M14 melanoma; 100 µM,37.1%
